We go through 28 molecules from PubChem BioAssay (NCATS).

What all share (assay): qHTS profiling for inhibitors of Plasmodium falciparum proliferation (AID 504749); also: nearly all actives have a fitted effect of over 60% in size
Common to all, as to conditions: P. falciparum in erythrocytes, SYBR Green DNA, 72 h; series mostly up to 28.7 µM
On the technique in general: Quantitative high-throughput screening tests each substance at several concentrations.

Test [1] relates to ECU. In short, it runs like this:
(§1)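 P. falciparum-infected erythrocytes (0.3% parasitemia, 2.5% hematocrit) incubated with compound 72 h at 37 C, 5% CO2. Parasite DNA detected by SYBR Green after lysis, overnight at room temperature; normalised to 0.29 uM artemisinin and DMSO.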

Test [2] has as its system FAB9. An outline of the steps: as §1
For test [3], the system named is GB4. An outline of the steps:
as §1

Test [4] relates to HB3. An outline of the steps: as §1
Test [5] has as its system ICS. In short, it runs like this:
as §1

For test [6], the system named is JCK. In short, it runs like this: as §1
Test [7] deals with N140. An outline of the steps:
as §1

For test [8], the system named is P93_24. An outline of the steps: as §1
The test system of test [9] is P94_40. An outline of the steps: as §1
The subject of test [10] is PAD. An outline of the steps:
as §1

Records with an inconclusive call do not appear. The source made the active and inactive calls. Calls follow the shape of the dose curve; as a rule, active = well fitted inhibition curve with a large enough effect; inconclusive = small, poorly fitted or top-dose-only effect; inactive = flat fitted curve, though single readings scatter.
Potency is read from the fitted curve at half-maximal effect.

For the molecule `CCN(CC)CC(=O)Nc1c(C)cccc1C`, the Potency entry in test [1], in test [2], in [3], in test [4], in test [5] and in test [6] was “inactive” in each case. For the same molecule, the Potency entry in test [7], in test [8], in test [9] and in test [10] was “inactive” each time.

On to `CC(=O)OCC1=C(C(=O)O)N2C(=O)[C@@H](NC(=O)Cc3cccs3)[C@H]2SC1`, for which the Potency entry in test [1], in test [2], in test [3], in test [4], in test [5] and in test [6] was “inactive” each time. For the same molecule, the Potency entry in test [7], in [8], in [9] and in test [10] was “inactive” in each case.

For `CN(C(=O)CCCOc1ccc2[nH]c(=O)ccc2c1)C1CCCCC1`, the Potency result in test [1], in test [2], in [3], in [4] and in [7] was “inactive” in each case.

Consider `CCCCNc1c(C(=O)OCC)c(C)nc2c1cnn2CC`, for which the Potency result in test [1], in [2], in test [3], in test [4], in [6] and in test [7] was “inactive” throughout. Moreover, the Potency entry in test [8] and in test [10] was “inactive” throughout.

As for `CN=C(NC#N)NCCSCc1nc[nH]c1C`, the Potency result in test [1], in test [2], in test [3], in [4], in [5] and in test [6] was “inactive” each time. The Potency entry in test [7], in test [8], in [9] and in test [10] was “inactive” in each case.

With `C[C@]12CCC(=O)C=C1CC[C@@H]1[C@@H]2CC[C@@]2(C)[C@H]1CC[C@]2(O)C(=O)CO`, the Potency result in test [1], in [2], in [3], in test [4], in test [6] and in test [7] was “inactive” throughout. Moreover, the Potency result in test [8], in [9] and in [10] was “inactive” throughout.

Take `Cc1ccc(Cl)c(Nc2ccccc2C(=O)O)c1Cl`: the Potency result in test [1], in test [2], in [3], in test [4], in [5] and in test [6] was “inactive” throughout. Also, the Potency result in test [7], in test [8], in test [9] and in test [10] was “inactive” throughout.

As for `CC(C)NNC(=O)c1ccncc1`, the Potency result in test [1], in [2], in [3], in test [4], in [5] and in test [6] was “inactive” in each case. For the same molecule, the Potency result in [8], in test [9] and in test [10] was “inactive” throughout.

`CCCCOCCOCCOCc1cc2c(cc1CCC)OCO2`: the Potency result in [1], in test [2], in test [3], in test [4], in test [5] and in test [6] was “inactive” throughout. In addition, the Potency result in [7], in test [8], in [9] and in [10] was “inactive” in each case.

`CCCOc1ccccc1-c1nc2n[nH]nc2c(=O)[nH]1`: the Potency result in test [1], in [2], in test [3], in test [4], in [6] and in test [7] was “inactive” in each case. Further, the Potency result in test [8], in test [9] and in test [10] was “inactive” each time.

With `COc1cc2c(cc1OC)-c1cc(=Nc3c(C)cc(C)cc3C)n(C)c(=O)n1CC2`, the Potency was 5.01 µM (active) in test [1]; 3.98 µM (active) in test [2]; 2.69 µM (active) in test [3]; 7.08 µM (active) in test [4]; 1.78 µM (active) in test [5]; 5.62 µM (active) in test [6]. For the same molecule, the Potency in [7] was 3.16 µM (active); in test [8], 3.55 µM (active); in test [9], 3.98 µM (active); in [10], 3.16 µM (active).

Regarding `CC1=C(C)C(=O)C(CCCCC#CCCCC#CCO)=C(C)C1=O`, the Potency in [1] was 2.82 µM (active); in [3], 7.57 µM (active); in test [5], 2.24 µM (active); in [7], 7.94 µM (active); in test [8], 5.01 µM (active); in [9] it was 8.91 µM (active). The Potency in test [10] was 4.47 µM (active). In [2], the Potency entry was “inactive”.

Consider `CCn1cc(C(=O)O)c(=O)c2cc3c(cc21)OCO3`, for which the Potency result in test [1], in test [2], in [3], in [4], in test [5] and in [6] was “inactive” in each case. The Potency entry in test [7], in [8], in test [9] and in test [10] was “inactive” in each case.

With `OCCN1CCN(CCCN2c3ccccc3C=Cc3ccccc32)CC1`, the Potency in test [1] is 2.82 µM (active); in [3] it was 6.75 µM (active); in test [4], 8.91 µM (active); in [5], 4.47 µM (active); in test [7] it was 3.55 µM (active); in test [8], 7.94 µM (active). Further, the Potency is 5.01 µM (active) in [9] and 3.55 µM (active) in test [10].

With `CC(C)[N+](C)(CCOC(=O)C1c2ccccc2Oc2ccccc21)C(C)C`, the Potency result in test [6] was “inactive”.

`COC(=O)C1=C(C)NC(C)=C(C(=O)OC(C)(C)CN(C)CCC(c2ccccc2)c2ccccc2)C1c1cccc([N+](=O)[O-])c1` (stereo unspecified): the Potency in [1] was 3.16 µM (active); in test [3], 2.13 µM (active); in test [4], 3.16 µM (active); in test [5], 2 µM (active); in [7] it was 2.51 µM (active); in [8], 2.51 µM (active). Besides, the Potency in [9] and in test [10] was 2.51 µM (active) in each case.

Take `OC(CCN1CCCCC1)(c1ccccc1)C1CCCCC1` (stereo unspecified): the Potency entry in [2], in test [3], in test [4], in test [6] and in test [10] was “inactive” throughout.

`Cc1nc2ccccn2c(=O)c1CCN1CCC(C(=O)c2ccc(F)cc2)CC1`: the Potency result in test [1], in test [2], in [4], in test [6] and in [7] was “inactive” in each case. Moreover, in test [5], the Potency is 8.91 µM (active).

On to `NC1=NCC2c3ccccc3Cc3ccccc3N12` (stereo unspecified), for which the Potency result in test [1], in test [2], in test [4], in test [6], in test [7] and in test [8] was “inactive” throughout. For the same molecule, the Potency result in [9] and in test [10] was “inactive” each time.

In the case of `CN(C)CC/C=C1\c2ccccc2COc2ccccc21`, the Potency entry in test [1], in test [2], in [4], in test [6] and in [10] was “inactive” in each case.

Turning to `O=C(CCCN1CCC(O)(c2cccc(C(F)(F)F)c2)CC1)c1ccc(F)cc1`, the Potency in test [1] was 2.24 µM (active); in [3], 6.01 µM (active); in test [4], 12.6 µM (active); in [5], 5.01 µM (active); in test [6], 12.6 µM (active); in test [7], 7.94 µM (active). Moreover, the Potency in test [8] is 10 µM (active); in test [9], 8.91 µM (active); in test [10] it was 10 µM (active).

`COC(=O)[C@@H](N)Cc1ccc(O)c(O)c1`: the Potency result in [1], in [2], in [4], in test [5], in [6] and in test [7] was “inactive” throughout. Besides, the Potency entry in test [8], in [9] and in test [10] was “inactive” each time.

In the case of `NC(N)=NC(=O)Cc1c(Cl)cccc1Cl`, the Potency in test [3] was 6.75 µM (active); in test [5] it was 7.94 µM (active).

On to `Brc1c(NC2=NCCN2)ccc2nccnc12`, for which the Potency result in [2], in [6] and in test [9] was “inactive” each time. Besides, the Potency in test [3] is 12 µM (active); in test [5], 3.98 µM (active); in [8], 11.2 µM (active).

For the molecule `COc1cc(C(=O)OCCCN2CCCN(CCCOC(=O)c3cc(OC)c(OC)c(OC)c3)CC2)cc(OC)c1OC`, the Potency is 8.91 µM (active) in [1]; 13.5 µM (active) in [3]; 8.91 µM (active) in [5]; 12.6 µM (active) in test [7]; 10 µM (active) in test [8].

With `C[n+]1cc2c3c(ccc2c2ccc4cc5c(cc4c21)OCO5)OCO3`, the Potency entry in test [1], in test [2], in [4], in test [5], in test [6] and in [7] was “inactive” in each case. In addition, the Potency result in [8], in [9] and in test [10] was “inactive” in each case.

Regarding `Fc1ccc(C(c2ccc(F)cc2)N2CCN(C/C=C/c3ccccc3)CC2)cc1`, the Potency in test [1] is 11.2 µM (active); in [4], 11.2 µM (active); in [5], 8.91 µM (active); in [7], 11.2 µM (active); in test [8] it was 8.91 µM (active).

With `COc1ccc(CCN(C)CCCC(C#N)(c2cc(OC)c(OC)c(OC)c2)C(C)C)cc1OC` (stereo unspecified), the Potency result in [2] was “inactive”. The Potency in [5] was 7.94 µM (active).
